From PubChem BioAssay AID1224865 (Sanford-Burnham Center for Chemical Genomics, 2016)
Out of some 360,000 compounds screened, about 1,100 (0.31%) were called active. Rule as the data show it: active = activity change above about 30% (passing the limit was not always enough); inactive = the rest. This excerpt belongs to a sample that is enriched for actives.

Molecular target: Hepatocyte nuclear factor 4-alpha (Homo sapiens) (UniProt P41235)
Test: change in binding of human HNF4A to DNA, primary screen, biochemical, fluorescence polarization, FITC-DNA (AID 1224865)
Conditions: 1 h, at 10 µM, active compounds read high

Hepatocyte nuclear factor 4-alpha (Homo sapiens), sequence (P41235 whole entry, looked up): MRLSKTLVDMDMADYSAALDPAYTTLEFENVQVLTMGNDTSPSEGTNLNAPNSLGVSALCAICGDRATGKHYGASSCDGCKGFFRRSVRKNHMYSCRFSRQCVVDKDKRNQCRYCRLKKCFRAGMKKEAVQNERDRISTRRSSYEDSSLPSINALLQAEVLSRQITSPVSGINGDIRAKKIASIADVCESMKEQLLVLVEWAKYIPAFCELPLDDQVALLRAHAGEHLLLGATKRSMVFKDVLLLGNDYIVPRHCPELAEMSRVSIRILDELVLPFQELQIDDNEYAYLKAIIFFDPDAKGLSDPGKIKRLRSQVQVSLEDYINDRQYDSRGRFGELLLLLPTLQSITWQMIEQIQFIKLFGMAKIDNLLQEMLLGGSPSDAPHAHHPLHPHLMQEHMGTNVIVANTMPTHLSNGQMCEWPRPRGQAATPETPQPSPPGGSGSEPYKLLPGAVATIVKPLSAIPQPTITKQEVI

| SMILES | activity change |
| --- | --- |
| O=C(OC(C(=O)NC1CCCC1)c1ccc(F)cc1)c1ccno1 (configuration not stated) | -0.09% (inactive) |
| Cc1cc(NC(=O)CSc2nccn2-c2ccc([N+](=O)[O-])cc2)no1 | 35.4% (active) |
| CC(C)CC(=O)Nc1ccc(Cc2ccncc2)cc1 | 1.88% (inactive) |
| Cc1ccn2c(c1)nc(=O)c1cc(S(=O)(=O)N3CCC(C)CC3)ccc12 | 4.48% (inactive) |
| CN(CC(=O)Nc1cccc(F)c1)C(=O)CC1CCCC1 | -0.01% (inactive) |
| O=C1COc2ccc(S(=O)(=O)NCCc3ccc(Cl)cc3)cc2N1 | 1.98% (inactive) |
| C=CCn1c(SCC(=O)NC23CC4CC(CC(C4)C2)C3)nc(O)cc1=O | 2.14% (inactive) |
| Oc1ccc(N=Cc2c(O)ccc3ccccc23)cc1 | 72% (active) |
| COc1cc(/C=C(\C#N)c2nc3c(s2)CC(C)CC3)ccc1O (configuration not stated) | 74% (active) |
| Cc1ccc(CSCC2Nc3ccc(C(=O)N4CCN(c5ccc(F)cc5)CC4)cc3NC2=O)cc1 (configuration not stated) | 37.8% (active) |
| CCOC(=O)c1cc(NC(=O)c2ccc(Cl)cc2)c(=O)oc1-c1ccccc1 | -0.75% (inactive) |
| CCC(C)N1C(=O)S/C(=C/c2ccc(Sc3nc4ccccc4[nH]3)o2)C1=O (configuration not stated) | 77.3% (active) |
| COC(=O)c1ccc(C(=O)OC)c(NC(=S)N2CCN(c3ccc(F)cc3)CC2)c1 | -1.17% (inactive) |
| CCOC(=O)C1CCCN(C(=O)CSc2nnc3nc(C)cc(C)n23)C1 (configuration not stated) | -2.41% (inactive) |
| Cc1nn(Cc2ccc(C(=O)N3N=C(C(F)F)CC3(O)C(F)F)cc2)c(C)c1[N+](=O)[O-] (configuration not stated) | 1.52% (inactive) |
| CN(C)c1ccc(-n2cccc2/C=C2/SC(=Nc3ccc(F)cc3)NC2=O)cc1 | 35.7% (active) |
| CCOC(=O)[C@@H]1[C@H]2COc3cc(OC)ccc3[C@H]2N2C(=O)N(c3ccc(F)cc3)C(=O)[C@]12C | -1.52% (inactive) |
| COC(=O)/C(C#N)=C/c1occc1C | -1.39% (inactive) |
| Cc1nc2ccccc2nc(=O)c1NNc1ccc([N+](=O)[O-])cc1 | 71% (active) |

| SMILES | activity change |
| --- | --- |
| Cc1ccc(Cl)cc1N1CCN(C(=O)c2cccc3c(=O)c(C)c(-c4ccccc4)oc23)CC1 | -0.99% (inactive) |
| O=S(=O)(Cc1ccccc1)c1nc2ccccc2n1Cc1ccccn1 | -0.31% (inactive) |
| O=C(COC(=O)Cc1ccccc1F)NNC(=O)c1ccc(Cl)cc1 | -2.29% (inactive) |
| Cc1cc(=O)oc2cc(OC(C)C(=O)Nc3ccc(N4CCOCC4)cc3)ccc12 (configuration not stated) | -19.2% (inactive) |
| COc1ccc(C2COC(=O)C2=N)c(NC(=O)c2ccccc2)c1 (configuration not stated) | -5.12% (inactive) |
| Cc1cccc(NS(=O)(=O)c2ccc([N+](=O)[O-])cc2)n1 | 0.15% (inactive) |
| Cc1cccc(COc2ccccc2/C=N/Nc2ccc([N+](=O)[O-])cc2)c1 | 53.2% (active) |
| FC(F)Oc1ccc(NC(=S)NCc2ccco2)cc1Cl | 8.22% (inactive) |
| C#CCOCCOCCOCCNc1nc(N2CCN(C(=O)C(Cc3ccc(O)cc3)n3cc(C(N)CC(C)C)nn3)CC2)nc(N2CCN(C(=O)C(Cc3ccc(O)cc3)n3cc(C(N)C(C)CC)nn3)CC2)n1 (configuration not stated) | 2.78% (inactive) |
| O=C(NCc1ccncc1)c1cccc(NS(=O)(=O)c2ccc(F)c(F)c2)c1 | -3.8% (inactive) |
| O=C(Nc1ccc(Br)cc1)c1cc(S(=O)(=O)Nc2ccccn2)ccc1Cl | 0.97% (inactive) |
| CCCCCCCNc1nc(Cl)nc(NCCO)n1 | 1.28% (inactive) |
| CCc1ccc(CN2C(=O)c3ccccc3C2C(=O)NCC2CCCO2)cc1 (configuration not stated) | 0.41% (inactive) |
| Cc1c(C=O)n(C)n(-c2ccccc2)c1=O | 1.77% (inactive) |
| CC(=O)c1c(C)[nH]c(C(=O)OCC(=O)NCCC(C)C)c1C | -3.31% (inactive) |
| C=CC[C@H](CC(=O)N(CCO)Cc1ccccc1)C(=O)N[C@@H](COC(=O)[C@@H](CC=C)Cc1ccc(F)cc1)Cc1ccccc1 | 2.32% (inactive) |
| COC(=O)c1ccccc1N=NNc1ccc([N+](=O)[O-])cc1 | -3.24% (inactive) |
| COC(=O)c1c(NC(=O)CN2CCN(S(=O)(=O)c3ccccc3[N+](=O)[O-])CC2)sc2c1CCC(C)C2 (configuration not stated) | 0.7% (inactive) |
| CC1C(=O)Nc2ccccc2N1C(=O)c1ccc(F)cc1F (configuration not stated) | 2.72% (inactive) |

| SMILES | activity change |
| --- | --- |
| CCCCSCCCNC(=O)C1CCC(CNS(=O)(=O)c2ccc(NC(C)=O)cc2)CC1 (configuration not stated) | 2.47% (inactive) |
| Cc1cc(C)n2nc(C(=O)Nc3cccc(S(=O)(=O)N4CCOCC4)c3)nc2n1 | -1.39% (inactive) |
| CC(C)n1c(O)c(N=Nc2ccccn2)c2ccccc21 | 0.04% (inactive) |
| O=C(/C=C/c1ccc([N+](=O)[O-])o1)NNC(=O)c1ccc(F)cc1 | 0.84% (inactive) |
| COc1cccc(OC)c1C(=O)Nc1ccc(Cc2ccncc2)cc1 | 41.2% (active) |
| CCN(/N=C/c1ccc(N(C)C)cc1)c1nc2ccccc2[nH]1 | -0.96% (inactive) |
| N#Cc1ccc(C(=O)Nc2cccc3cccnc23)c(F)c1 | 43.6% (active) |
| Cc1ccc2[nH]c(=O)c(CN(CCCN(C)C)C(=O)Nc3cccc(Cl)c3)cc2c1 | 4.9% (inactive) |
| CCOC(OCC)c1ccc(/C=C\c2nccc(N)n2)cc1 | 2.56% (inactive) |
| Fc1cccc(Cc2c(-c3cccc(Cl)c3)nc3ccc(Br)cn23)c1 | 42.3% (active) |
| CN(C)C(=O)CCC(=O)N1CCCCC1C(=O)Nc1ccc(Oc2ccccc2F)cc1 (configuration not stated) | 1.87% (inactive) |
| O=c1cc(CN2CCCCCCC2)c2c(ccc3ccccc32)o1 | -1.79% (inactive) |
| CCOc1ccc(/C=C(/NC(=O)c2ccccc2)C(=O)NCCC(=O)O)cc1 | 1.05% (inactive) |
| Cc1ccc(S(=O)(=O)N2CC(O)C[C@H]2C(=O)OCC(=O)Nc2ccc(N3CCOCC3)cc2)cc1C (some centres not stated) | -2.65% (inactive) |
| CC1CCN(c2ccc3c(c2)S(=O)(=O)c2cc(C(=O)O)ccc2C3=O)CC1 | 14.3% (inactive) |
| C/C(=N/Nc1nc(-c2ccccc2)c(CC(=O)O)s1)c1ccccc1 | 48.6% (active) |
| O=C(O)c1ccc(N/N=C/c2ccc3ncccc3c2)cc1 | -1.15% (inactive) |
| O=C(CC1Nc2ccccc2NC1=O)Nc1ccccc1 (configuration not stated) | 7.95% (inactive) |
| COC(=O)c1cccc(N(CC(=O)NCC2CCCO2)C(=O)CCC(=O)Nc2cc(C)on2)c1 (configuration not stated) | 2.32% (inactive) |
